Compound activity (PubChem)
Pf Dd2 growth: inhibitors of Plasmodium falciparum Dd2 growth. P. falciparum Dd2 growth, SYBR Green, 72 h. Potency, µM (series often up to 28.9 µM), inactives show at the highest dose activity, negative = inhibition, most hits filed as inhibitors. hit rate 4.3% among 120,000. AID 1347417; active = well fitted inhibition curve with a large enough effect;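 also: plate controls were DMSO vehicle for no effect and reference drug for full effect; nearly all actives have a fitted effect of over 65% in size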
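Infected erythrocytes (Dd2, 0.3% parasitemia, 2.5% hematocrit final) are added to compound in RPMI-1640/Albumax II medium, grown 72 h at 37C in low oxygen, then lysed with saponin/Triton-X containing SYBR Green and read by fluorescence.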
An asterisk follows results filed as active; i = inactive; [ ] = another dose, or the depositor's remark. The entries come from a sample that favours hits as a whole. Potency is read from the fitted curve at half-maximal effect.

SMILES	Pf Dd2 growth
CN1CCC(C(=O)N2Cc3ccccc3CC3(CCCCN3CC3CCNCC3)C2)CC1 (stereo not given)	18%
CCCNC(=O)Cc1csc2nc(C)c(-c3cc(C)n(-c4cccc(C)c4C)n3)c(=O)n12	i
O=C(NCc1ccc(F)cc1)c1cc(C2CC2)nc2onc(C3CCNCC3)c12	10µM*
COc1cccc(COC2CN(CCc3ccccc3)C(=O)CN(C(=O)CN3CCOC3=O)C2)c1 (stereo not given)	-17%
Cn1cc(CN2CC[C@@H](c3ccc4c(c3)OCO4)[C@H](O)C2)c2ccccc21	8.9µM*
Cc1nn(-c2ccc(C(C)C)cc2)c(C)c1[C@@H]1C=C[C@@H](NCc2ccc(F)cc2)C1	4µM*
CC(=O)N1CCC(N[C@@H]2CO[C@H](CNS(=O)(=O)c3ccccc3)[C@H]2O)CC1	-14%[44.1 µM]
CCCS(=O)(=O)c1c(S(=O)(=O)CCC)c2cc(C(C)(C)C)ccn2c1C(=O)c1ccccc1	2.5µM*
C=CCNC(=O)Cc1ccc(N(Cc2ccccc2)C(=O)c2ccco2)cc1	i
N#Cc1ccc(C(=O)N2CCOC[C@H](Oc3cnccn3)C2)cc1	27%[44.1 µM]
COc1ccc(-c2cc(C(F)(F)F)nc(SCC(=O)NCCc3ccccc3)n2)cc1	-15%
Cc1nc(CC2CCN(C(=O)Cc3ccccc3)CC2)n[nH]1	24%
Cn1ncc2c(C(=O)NCCc3ccc(Cl)cc3)cc(C(C)(C)C)nc21	46%
COc1ccc2c(c1)OCC(CNC(=O)c1ccc(-c3nnn(C)n3)cc1)C2 (stereo not given)	2%
CCN1CCC(N2CC(Oc3cccc(C(=O)NCC4CC4)c3)C2)CC1	5%
COc1ccc(Cl)cc1NC(=O)CN1C(=O)NC2(CCCCC2)C1=O	i
COc1cccc(CCC(=O)NC(C)C(=O)N2CCN(c3ccccn3)CC2)c1 (stereo not given)	i
O=C1NC(C(=O)NCc2ccc(Cl)cc2)Cn2cccc21 (stereo not given)	41%
c1ccc(CC2=NOC3(CCCN(Cc4ccns4)C3)C2)cc1 (stereo not given)	6.3µM*
CC1(C)CNC(=O)c2nc(CC3(O)CCCC3)[nH]c2C1	6%
CCn1cc(S(=O)(=O)N2CCC3(CC2)CCC(O)(CN(C)C)CC3)cn1	-23%
CC1=C(c2ccc(C)c(C)c2)S(=O)(=O)N=C1N1CCC(C(=O)NCc2ccccc2C)CC1	i
Cc1ncsc1CN1CCCCCCNC(=O)CC1	9%
Cc1ccc(C(=O)Nc2ccc(NC(=O)CCCn3cncn3)cc2)o1	-1%
O=C(N[C@H]1CO[C@H]2[C@@H]1OC[C@@H]2n1nnnc1Oc1ccc(-n2ccnc2)cc1)C1CCCCC1	-21%
SMILES	Pf Dd2 growth
O=C(OCc1ccccc1)N1CCOCC12CCN(Cc1ccncc1)CC2	-19%[44.1 µM]
CCc1ccc(CNC(=O)c2nn(-c3ccc(C)cc3)c(=O)c3c2c2ccccc2n3C)cc1	3%
CCC1CN(Cc2cn(-c3ccccc3C)nc2-c2ccc(OC)c(F)c2)CCO1 (stereo not given)	11µM*
COCCn1ncc(N2CCCC(CC(=O)N(C)Cc3cccnc3)C2)cc1=O (stereo not given)	20%
O=C1CCCCC(C(=O)NCC2CCCCC2)N1 (stereo not given)	13%
Cc1noc(C)c1-c1cc2c(c(-c3cccc(CO)c3)c1)C(=O)N(C)C2=O	i
Cc1ccc(-n2nc(C)c([C@@H]3C=C[C@@H](NS(=O)(=O)c4cccs4)C3)c2C)cc1Cl	11µM*
Cc1[nH]cnc1CN1CCN(C2CCCC2)CC(C(=O)O)C1 (stereo not given)	-8%
COc1cccc(NC(=O)CC2CCCCN(C)C2=O)c1 (stereo not given)	11%
COc1ccc(Cl)cc1-c1ccc2c(c1)C(=O)N1CC[C@H](NC(=O)c3cccs3)[C@H]1C(=O)N2	7.9µM*
CCCCCC(=O)N[C@H]1C[C@@H](Cc2cc(COC(=O)CCCCC)on2)C1(C)C	-6%[44.1 µM]
Cc1cccc(N(C)c2nc3ccc(C)cc3n3cnnc23)c1	11%
CCCCn1c(SCC(=O)Nc2cccc(OC)c2)nc2c(sc3ccccc32)c1=O	i
Cc1ccc(-c2noc([C@@H]3Cc4nc[nH]c4CN3CC3CCCCC3)n2)cc1	-13%[44.1 µM]
COc1ccc2[nH]c3c(c2c1)CCNC31CCN(C(=O)Cc2ccncc2)CC1	i
Cc1noc2c(NCCc3ccccn3)cc(-c3ccc(Cl)cc3)nc12	0%[44.1 µM]
O=C(c1ccc2c(c1)N(Cc1ccccc1F)C(=O)c1ccccc1S2=O)N1CCOCC1 (stereo not given)	-20%
Cc1ccc(Nc2c(-c3ccccc3O)nc3ccc(Br)cn23)cc1	-17%
COc1cccc(CN2C[C@H]3[C@H](C2)[S+](=O)([O-])C(C)(C)C(=O)N3Cc2ccccc2)c1	9%[44.1 µM]
Cc1ccc(-c2n[nH]c3c2C(c2cccs2)N(c2ccc(Cl)cc2)C3=O)cc1 (stereo not given)	11µM*
COc1cc(F)ccc1-c1cc(-c2ccc(=O)[nH]c2)c2cncn2c1	i
COc1ccc(S(=O)(=O)N(CC(=O)NCCSc2ccc(C)cc2)c2ccc(C)cc2)cc1	-3%
CCOc1ccc(C(=O)N2CCC3(CC2)C(=O)N(C)c2ccccc23)cc1OCC	13µM*
COC(=O)[C@@H]1Cc2c([nH]c3ccccc23)[C@H]2C[C@@H](NCCCn3ccnc3)C[C@@H](c3cccc(Cl)c3)N21	2.2µM*
O=C(NC1CCN(C(=O)N2CC3CC(C2)[C@H]2CCCC(=O)N2C3)CC1)C1CCC1 (stereo not given in full)	8%
